# This is a sample that favours compounds with a hit; in the whole collection about 2.5% have one here.
# Cruzain noTriton – cruzain (T. cruzi) inhibition without detergent. AID 1476. purified cruzain, Z-FR-AMC fluorescence, no detergent. Potency, µM, inactives show max response, negative = inhibition, usual class: inhibitors. 200,000 compounds, 2.3% hits. P25779;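 further: plate controls were enzyme without inhibitor for no effect and buffer without enzyme for full effect; nearly all actives have a fitted effect of over 40% in size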
# Target sequence (P25779 123-467 limits assumed): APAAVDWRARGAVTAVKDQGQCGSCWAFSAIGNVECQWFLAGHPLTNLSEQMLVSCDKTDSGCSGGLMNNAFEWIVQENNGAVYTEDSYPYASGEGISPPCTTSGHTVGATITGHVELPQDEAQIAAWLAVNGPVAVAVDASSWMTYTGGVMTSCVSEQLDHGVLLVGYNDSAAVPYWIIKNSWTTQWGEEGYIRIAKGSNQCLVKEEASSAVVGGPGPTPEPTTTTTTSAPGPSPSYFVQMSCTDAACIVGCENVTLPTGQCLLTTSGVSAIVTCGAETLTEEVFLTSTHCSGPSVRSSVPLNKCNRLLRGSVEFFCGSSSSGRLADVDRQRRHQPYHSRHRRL
#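 Purified cruzain at 1.5 nM, pre-incubated 15 min with compound at room temperature in 100 mM sodium acetate pH 5.5, 5 mM DTT, 0.00005% Triton X-100. Reaction started with 2 uM Z-FR-AMC; AMC fluorescence increase over 60 s gives rate.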
# Cruzain Triton – blocks cruzain activity in presence of Triton detergent. purified cruzain, Z-FR-AMC fluorescence, 0.01% Triton. Potency, µM, for the others: max response, negative = inhibition, usual class: inhibitors. 200,000 compounds, 0.43% hits. P25779;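 further: plate controls were neutral wells for no effect and buffer without enzyme for full effect; nearly all actives have a fitted effect of over 40% in size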
#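 Steps: dispense cruzain (1.5 nM final) in acetate buffer pH 5.5 with DTT and 0.01% Triton X-100; pin-transfer compounds; incubate 15 min RT; add Z-FR-AMC (2 uM final); read fluorescence every 30 s, using the 60 s intensity change.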
# * hit, by the source's call; ? = inconclusive; ! = a repeat was not active. The call rests on the fitted dose curve; in most records, active means well fitted curve in the direction sought with a large enough effect; inconclusive means small, poorly fitted or top-dose-only effect, or another doubt; inactive means no such curve, though single readings can be large; an effect the other way counts as inactive or inconclusive. Potency means the concentration at half of the fitted maximal effect.
SMILES,Cruzain noTriton,Cruzain Triton
Cc1ccc(NC(=O)CN2C(=O)NC3(CCC(C)CC3)C2=O)c(Cl)c1 (configuration not stated),-14%,3%
COc1ccc(-n2c(SCC(=O)Nc3sc4c(c3C#N)CCCC4)nnc2-c2ccccc2OC)cc1,25µM*,-2%
O=C(Nc1nc(=O)c2ccccc2s1)c1ccc(F)cc1,?,1%
CC(C)c1ccc(NC(=O)CN2C(=O)c3cccc4cccc2c34)cc1,1%,1%
Cc1cc(C)nc(Nc2ccc(N3CCCC3)cc2)n1,32µM*,-4%
O=[N+]([O-])c1ccc(Cl)cc1Cl,5%,4%
COc1ccc(CNC(=O)c2cc(-c3ccc(C)c(C)c3)n[nH]2)cc1,9%,-8%
C(=C\c1ccccc1)/C=N/Nc1nc(N2CCCCC2)nc(N2CCCCC2)n1,4µM*,1%
O=C(N=Nc1c(O)[nH]c2ccc(Br)cc12)c1cc(-c2cccc3ccccc23)n[nH]1,10µM*,-3%
CC(/C=C1\SC(=S)N(CCCC(=O)Nc2ccc(C(=O)O)c(O)c2)C1=O)=C\c1ccccc1,?,28µM*
COc1ccc(/C=N/Nc2nnc(-c3ccccc3)c(=O)[nH]2)cc1,-17%,0%
COc1ccc(C(=O)Nc2nnc(S(=O)(=O)N3CCN(c4ccc(C)cc4)CC3)s2)cc1,-2%,0%
Cc1ccc(S(=O)(=O)n2nc(-c3ccccc3)nc2NCc2ccc(Cl)cc2)cc1,5%,0%
Cc1ccc(CCNC(=O)c2ccc(CSCc3ccc(C)cc3)o2)cc1,-25%,-2%
NC(=O)CSc1nnc(-c2cc(-c3cccs3)nc3ccccc23)o1,-18%,-10%
COc1ccc(-c2csc(N3C(=O)C4C5c6ccccc6C(c6ccccc65)[C@@H]4C3=O)n2)cc1 (some centres not stated),10µM*,2%
O=C(NNc1nc(-c2ccccc2)c2cc(Br)ccc2n1)c1ccc(S(=O)(=O)N2CCOCC2)cc1,-3%,-2%
O=NN(c1ccccc1)c1ccccc1,-5%,-2%
CCOc1ccc2c(c1)-c1c(ssc1=S)C(C)(C)N2C(=O)CSC1=NCCS1,16µM*,-7%
CCc1cc(C(C)=O)c(O)cc1OCCCCCC(C)(C)c1nn[nH]n1,?,-24%
O=C(CNC(=O)c1ccccc1)OCC(=O)N1c2ccccc2Sc2ccccc21,10µM*,10µM*
COCCN(CCOC)S(=O)(=O)c1ccc(C(=O)Nc2nc(-c3ccccc3)c(C(=O)c3ccccc3)s2)cc1,?,0%
COC(=O)c1cc2sccc2n1Cc1ccc(F)cc1Cl,-8%,-7%
CC(C)CC(=O)Nc1cc([N+](=O)[O-])ccc1Cl,-8%,2%
CCOc1ccc(-c2cc3nc(C4CCN(C(=O)OC(C)(C)C)CC4)c(C(=O)Nc4ccc(C)cc4C)cn3n2)cc1,?,-20%
SMILES,Cruzain noTriton,Cruzain Triton
CCc1ccc(Cc2cnc(NC(=O)c3ccc4c(c3)CC(c3ccccc3)OC4=O)s2)cc1 (configuration not stated),?,0%
CCCC/C=C/C(NC(=O)c1cccs1)c1ccccc1 (configuration not stated),-6%,-1%
c1ccc(C2=Nc3ccccc3OC2)cc1,-18%,-3%
CN1CCN(c2ncc3ncc(=O)n(CCc4ccccc4)c3n2)CC1,-22%,-8%
O=C(Cn1c2c(sc1=O)C1c3ccccc3OCC1CS2)Nc1ccc(Cl)c(Cl)c1 (configuration not stated),6.3µM*,-2%
C=CCNS(=O)(=O)c1ncnc2nc[nH]c12,-5%,-2%
O=C(Nc1nc(-c2cccc([N+](=O)[O-])c2)cs1)C(c1ccccc1)c1ccccc1,10µM*,-3%
Cc1ccn2c(Nc3c(C)cccc3C)c(-c3ccc(Cl)s3)nc2c1,10µM*,-12%
COc1ccc(-c2cc3nc(-c4ccccc4)cc(N4CCC5(CC4)OCCO5)n3n2)cc1,?,22µM*
Cc1nc(NC(=O)/C=C/c2ccccc2)sc1C(=O)Nc1ccccc1,-19%,3%
O=C(Cc1ccccc1)NCC(=O)OCC(=O)c1ccc(Cl)c([N+](=O)[O-])c1,16µM*,?
CC(C)(C)c1ccc(C(=O)OC/C(O)=C(\C#N)c2nc3ccccc3s2)cc1,25µM*,-4%
CCOc1ccc(NC(C)=O)cc1N,-7%,1%
Cc1ccc(Cn2ccn(Cc3ccc(C)cc3)c(=O)c2=O)cc1,-10%,-4%
CC(C)CC(C(=O)Nc1oc(-c2ccco2)c(-c2ccco2)c1C#N)N1C(=O)c2ccccc2C1=O (configuration not stated),32µM*,-22%
CC(C)CC(=O)Nc1cccc2c1C(=O)N(c1ccccc1)C2=O,-18%,-7%
c1ccc2[nH]c(CSc3nnc(-c4ccncc4)o3)nc2c1,13µM*,-20%
Cc1ccc(S(=O)(=O)Oc2ccccc2/C=N/NC(N)=S)cc1,?,7.1µM*
Cc1cc(N2C(=O)C(O)=C(C(=O)c3ccc(C)o3)C2c2cccs2)no1 (configuration not stated),-8%,3%
CCOc1ccc(-n2c(=O)c3c(C)c(C(=O)N(C)C)sc3n(CC(=O)Nc3c(C)cc(C)cc3C)c2=O)cc1,-2%,3%
O=C1c2ccccc2C(=O)N1Cc1ccc2c(c1)OCO2,-10%,-2%
COc1cccc(NC(=O)Cn2c(=O)n(CCCCC(=O)NCCc3ccccc3)c(=O)c3ccccc32)c1,4%,-3%
N=C(N)c1ccccc1,-11%,4%
Cc1cc(C(=O)OCC(=O)NC(C)(C)C)c2ccccc2n1,-1%,2%
CC1(C)Cc2c(c(N3CCCCC3)[nH]c(=S)c2C#N)CS1,13µM*,-1%
SMILES,Cruzain noTriton,Cruzain Triton
COc1ccccc1C(=O)Nc1ccc(C(=O)OCc2cc(=O)n3c4c(sc3n2)CCCC4)cc1,-8%,1%
Nc1c(C(=O)NCC2CCCO2)sc2nc3c(c(-c4ccco4)c12)CC/C3=C\c1ccco1 (configuration not stated),-4%,28µM*
Cc1cc(C)c2c(=O)cc(C(=O)NCCc3ccc(S(N)(=O)=O)cc3)oc2c1,-3%,-1%
Cc1cccc(-c2nc3scc(CCNS(=O)(=O)c4ccc5c(c4)OCCO5)n3n2)c1,2%,-4%
Cc1cccc(NC(=S)N(Cc2cccs2)Cc2cc3cc(C)ccc3[nH]c2=O)c1,?,-6%
COc1ccc(N2C(=O)CC(Sc3ncn[nH]3)C2=O)c(OC)c1 (configuration not stated),?,6%
C[C@H]1C2C=C[C@H]1[C@@H](C(=O)O)[C@@H]2c1c2ccc(=O)c(O)c-2oc2c(O)c(O)ccc12,16%,-19%
Cc1ccc(C(=O)c2no[n+]([O-])c2C(=O)c2ccc(C)cc2)cc1,25µM*,?
Cc1c2cnn(-c3ccccc3)c(=O)c2c(C)n1CC(=O)NCc1ccccc1Br,9%,-4%
COC(=O)C1(C(=O)OC)CC2=CCC3C(=O)N(c4ccccc4)C(=O)C3C2Cc2ccccc2[C@@H]1C[N+](=O)[O-] (some centres not stated),13%,-1%

# Source: PubChem BioAssay (National Center for Advancing Translational Sciences (NCATS))
